This excerpt belongs to a sample that is enriched for hits.
IMPase inh – cell-permeable inhibitors of inositol monophosphatase (IMPase); P97697; CHO-M1 cells, IP1 accumulation, HTRF TR-FRET ratio; inhibition (IP1 accumulation), % at 46.1 µM; 120,000 tested, under 10 active; AID 901; active means well fitted curve in the direction sought with a large enough effect in the signal ratio, not every such curve was filed as active; inconclusive means small, poorly fitted or top-dose-only effect, or a change in a side signal; inactive means no such curve, though single readings can be large or run the other way; the % refers to the signal ratio;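 further: cells stimulated with carbachol in lithium chloride buffer; higher means more IMPase inhibition seen as more IP1 and lower FRET ratio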
Target sequence (P97697 whole entry, looked up): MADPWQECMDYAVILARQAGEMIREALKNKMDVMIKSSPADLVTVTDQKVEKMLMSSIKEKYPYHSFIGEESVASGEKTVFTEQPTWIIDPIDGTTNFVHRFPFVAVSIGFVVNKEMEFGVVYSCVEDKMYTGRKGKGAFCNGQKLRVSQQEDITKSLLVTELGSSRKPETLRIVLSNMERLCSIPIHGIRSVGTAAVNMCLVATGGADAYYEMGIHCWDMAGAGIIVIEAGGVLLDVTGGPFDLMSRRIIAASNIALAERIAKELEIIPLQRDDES
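Elevated IP1 in lysates lowers TR-FRET signal (665/620 ratio and 620 channel reported). Cells were CHO-M1, given carbachol (50 uM as added) plus 50mM LiCl, pH 7.4, 30 min, 37C; compounds titrated up to 46 uM; AC50 by Hill equation.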
PNC assembly inh – blocks assembly of the perinucleolar compartment | PC3M PTB-GFP, PNC prevalence imaging, 16 h; hits give low values | activity change (PNC), negative = inhibition, % at 10 µM | 3.1% of 140,000 active | AID 2417;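 active means readout at or below -70, meaning at least 70% loss of cells showing the perinucleolar compartment, a nuclear body marking cancer cells; inconclusive means readout between -30 and a set limit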
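PC3M cells stably expressing PTB-GFP, 750–1000 cells/well, treated 16 h at 37 °C with compound (23 nl of library stock), in duplicate. After paraformaldehyde fixation and Hoechst stain, imaged at 20x; PNC prevalence scored by image analysis.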
IMPase Li cell – cell-permeable IMPase inhibitors with lithium potentiation; AID 1457; 0.35% of 210,000 active; CHO-M1 cells, IP1 TR-FRET (IP-One), carbachol + lithium; Potency, µM (series often up to 59.4 µM), usual class: inhibitors;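 further: IP1 builds up when IMPase is blocked and the TR-FRET signal falls; nearly all actives have a fitted effect of over 50% in size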
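Lithium-sensitised IP1 accumulation assay; M1-expressing CHO cells treated 30 min at 37C with compound. Competitive antibody detection by time-resolved FRET followed a 10 min room-temperature lysis step.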
ALOX12 inhib – inhibitors of human 12-lipoxygenase (ALOX12); P18054; purified 12-hLO, xylenol orange hydroperoxide absorbance; Potency, µM (series often up to 57.1 µM), usual class: inhibitors; 0.12% of 150,000 active; further: nearly all actives have a fitted effect of over 55% in size
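150 nM 12hLO, 25 mM Hepes pH 7.0 + 0.01% Triton X-100; cpd preinc 15 min RT; 40 uM arachidonic acid, 30 min RT; Fe-XO 30 min; A573/A405 ratio as read-out.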
A number is an active result; - = inactive; ? = inconclusive; . = no result given; [ ] = remark or other dose. Unless noted, the call rests on the fitted dose curve; in most records, active means well fitted curve in the direction sought with a large enough effect; inconclusive means small, poorly fitted or top-dose-only effect, or another doubt; inactive means no such curve, though single readings can be large; an effect the other way counts as inactive or inconclusive.

SMILES	IMPase inh	PNC assembly inh	IMPase Li cell	ALOX12 inhib
OC[C@@H]1O[C@@H](O)[C@H](N=Cc2ccc3c(c2)OCO3)[C@@H](O)[C@@H]1O	.	.	-	-[11.4 µM]
O=C(c1ccccc1-c1nc(-c2ccc(F)cc2)no1)N1CCCC1	-	-100.0	-	-
Cc1nn(-c2ccccc2)c(C)c1/C=C/C(=O)OCC(=O)Nc1ncc(C(F)(F)F)cc1Cl	.	-113	-	-
C[N+](C)(C)CCOP(=O)([O-])OP(=O)(O)OCC1OC(n2ccc(N)nc2=O)C(O)C1O (stereo unspecified)	.	.	-	-
N#Cc1cc(-c2cccc(Cl)c2)c[nH]c1=O	-[1.84 µM]	-91.7	-	-
COC(=O)c1ccc(O)cc1	.	.	.	-[0.00818 µM]
COC(=O)c1ccc(CCc2cc(O)ccc2O)cc1	.	.	-	3.5µM
O=S(=O)(Cc1cc(Oc2ccccc2)nc(-c2ccccc2)n1)c1ccccc1	-	-101.9	-	-
CCOc1ncccc1C(=O)OCC(=O)N(CC)c1ccccc1	.	.	-	.
Cc1nc2c(Br)cc(Br)cc2cc1O	-	-	?	-
Cc1ccc(S(=O)(=O)N2CCN(CC(=O)N(CC(C)C)c3c(N)n(CC(C)C)c(=O)[nH]c3=O)CC2)c(C)c1	-	-97.6	-	-
Cc1ccc(CNC(=O)C2CN(S(C)(=O)=O)c3cc(Cl)ccc3O2)cc1 (stereo unspecified)	.	.	-	.
COC(=O)[C@@]1(Cc2ccc(OC)cc2)[C@H]2c3cc(C(=O)N(C)C)n(C)c3C[C@H]2CN1C(=O)c1ccccc1	.	.	-	-
Cc1ccccc1C(=O)Nc1cc2c(cc1N1CCCCC1)n(C)c(=O)n2C	-	.	.	.
COc1cc(NC(=O)CN2CCC(C(N)=O)(N3CCCCC3)CC2)c(OC)cc1Cl	.	.	-	.
COc1ccc(NCc2nnc(SCC(=O)Nc3ccccc3OC)o2)cc1	-	-104.8	-	-
CC(NC(=O)NCCCC(=O)O)(C(F)(F)F)C(F)(F)F	-	-	-	-
Cc1ccc(N2C(=O)NC(NC(=O)C3CC3)(C(F)(F)F)C2=O)cc1 (stereo unspecified)	.	-100.2	-	-
Cc1ccccc1-c1ccccc1N	.	-	-	-
Cc1nc(SCC(=O)NC(C)(C)C)c2c(-c3cccs3)csc2n1	.	-	-	-
CC(C)C(NC(=O)c1ccccc1)C(=O)NC1=NCCS1 (stereo unspecified)	-[1.84 µM]	?	-	-
C=CCSc1nc(-c2ccc3c(c2)OCO3)cc(C(F)(F)F)c1C#N	-	-96.0	?	-
CCOc1ccc2nc(SCC(=O)c3ccccc3)sc2c1	-	?	-	-
CCOC(=O)c1sc(NC(=O)CNC(=O)Cn2cnc3sc(C)c(C)c3c2=O)nc1C	-	-	-	-
Cc1ccc(SCC(=O)NCCN2C(=O)CSC2=O)c(C)c1	-	-100.0	-	-
SMILES	IMPase inh	PNC assembly inh	IMPase Li cell	ALOX12 inhib
COCC(C)n1c(SCC(=O)N2CCc3ccccc3C2)nc2ccccc2c1=O (stereo unspecified)	.	-121	-	-
COc1ccc2oc(-c3ccccc3)c(C(N)=O)c2c1	-	-	11µM	-
COc1ccccc1N1CCN(C(=O)CCn2c(=O)[nH]c3ccccc3c2=O)CC1	-	-107.0	-	-
COc1cccc([C@@H]2Oc3ccc(Br)cc3C[C@H]2OC(=O)Nc2cc(OC)c(OC)c(OC)c2)c1	.	.	-	.
N=c1nc(N2CCCCC2)cc(N)n1O	-	-114.6	-	-
COc1ccc(-c2nnc(OCc3ccccc3)c3ccccc23)cc1	-	-88	-	-
Cn1c(-c2c(N)n(CCc3ccccc3)c3nc4ccccc4nc23)nc2ccccc21	-	-	-	-
CCCCc1cc2c(cn1)=C(OC(=O)c1ccco1)C(C)(OC(=O)CC)C(=O)C=2 (stereo unspecified)	.	.	-	-[11.4 µM]
O=C(CCSc1nnc2ccc3ccccc3n12)Nc1ccc(F)cc1	?	-	11µM	-
CCCCC(CC)CNC(=O)CC1Nc2c3ccccc3nc(=S)n2C1=O (stereo unspecified)	.	.	13µM	.
CC(C)CN(C(=O)CN1CCN(c2ccc(F)cc2)CC1)c1c(N)n(CC(C)C)c(=O)[nH]c1=O	-	?	-	-
CC(=O)Oc1ccc(Cl)cc1/C=C/c1cc(OC(C)=O)c2ccccc2n1	.	?	-	-
Cc1cc(NC(=O)CSc2nc(-c3ccccc3)c(C#N)c(=O)[nH]2)no1	?	?	7.9µM	-
N#Cc1cccc(CS(=O)(=O)c2nnnn2C2CCCCC2)c1	.	.	-	.
COc1cccc(-c2nc(CS(=O)(=O)CC(=O)Nc3cc(C)ccc3C)c(C)o2)c1	-	-119.3	-	-
COc1ccc(C(C(=O)NC2CCCC2)N(CCN(C)C)C(=O)c2snc(C(N)=O)c2N)cc1 (stereo unspecified)	-	-113.7	-	-
Cc1cc(C)nc(NS(=O)(=O)c2ccc(NC(=O)CSc3nc(-c4ccccc4)c(C#N)c(=O)[nH]3)cc2)n1	.	.	11µM	.
CCCCCCCC/C=C\CCCCCCCC(=O)N(CCO)CCO	.	.	-	-
Cc1nn(Cc2ccccc2)c(C)c1NC(=O)CSc1nc(C2CC2)nc2c1cnn2-c1ccccc1	-	-87.6	-	-
Nc1nc(O)c2ncn([C@H]3CC[C@@H](CO)O3)c2n1	.	.	-	-
Cc1cc(NC(=O)CSc2ccc(-c3nc4cc(C)c(C)cc4[nH]3)cn2)no1	-	-	11µM	-
COc1ccc(-c2csc(NC(=S)NC(=O)/C=C/c3ccco3)n2)cc1OC	.	-106	-	-
O=C(O)[C@H]1CCCN1	.	.	-	.
COc1ccccc1N1CCN(C(CNS(=O)(=O)c2ccc(C)cc2)c2cccnc2)CC1 (stereo unspecified)	-	-82	-	-
O=C(c1cc([N+](=O)[O-])ccc1Cl)N1CCN(c2ccc([N+](=O)[O-])cc2)CC1	.	-	-	-
SMILES	IMPase inh	PNC assembly inh	IMPase Li cell	ALOX12 inhib
Cc1ccccc1C(=O)NC(=S)NCC1CCCO1 (stereo unspecified)	-	-105.5	-	-
O=C(O)C1CC(=O)N(c2ccc(OCc3ccccc3)cc2)C1 (stereo unspecified)	-	?	-	-
ON=C1CCCCC1	.	.	-	-
COc1ccc(N(C(=O)c2ccccc2C)S(=O)(=O)c2ccc(C)cc2)cc1	-	.	.	.
C1CNCCNCCCNCCNC1	.	-115	-	-
Cc1cc(C)c(C#N)c(SCC(=O)OC2CCCCC2)n1	-	-83.3	-	-
O=C(O)CCCC(=O)N1CCN(c2cccc(Cl)c2)CC1	-	-99.1	-	-
CC1C(=O)NN=C1C(=O)N/N=C\C(Br)=C\c1ccccc1 (stereo unspecified)	.	.	-	.
Cc1cc(SC#N)cc(C)c1NC(=O)CCl	-	-115	-	-
Nc1ccc(S(=O)(=O)NCc2nccs2)cc1	.	.	-	-[11.4 µM]
Cc1ccc(/C=N/n2cnc3sc(C)c(C)c3c2=O)o1	.	.	-	.
COCCNC(=O)c1cc(S(=O)(=O)N2CCOCC2)ccc1SCc1cccc(OC)c1OC	.	.	-	.
O=C(Nc1ccc(Cl)cc1C(F)(F)F)c1ccccc1	-	-	-	-
CCOC(=O)c1nc2sc3c(c2c(=O)[nH]1)CCCC3	-	-86.5	-	-
CCN(CCCNC(=O)COc1cc(=O)n(C)c2ccccc12)c1ccccc1	-	-	-	-
CN(C)c1ccc(P(=O)(Nc2ccc([N+](=O)[O-])cc2)N2CCOCC2)c(NC(=O)c2cccs2)c1 (stereo unspecified)	-	-80	-	-
CCC(NC(=O)c1ccccc1O)c1ccccc1 (stereo unspecified)	-	-109	-	-
